{"source": "PubChem BioAssay (NCI)", "note": "The panel holds about 83,000 compounds, 20% with a hit somewhere; the sample as a whole holds those more often.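 For each line, cells grew in 96-well plates with the test compound present at a single concentration for 48 hours.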 A number with no mark means an inactive call. The source made the active and inactive calls. The calls were made as follows: active = growth percent below 10; inactive = the rest.", "data": [{"tested_on": "SK-OV-3 ovarian", "experiment": "NCI-60 one-dose screen, 48 h (100 = growth as untreated, 0 = no growth, -100 = all killed)", "conditions": "10 µM unless noted", "values": [{"smiles": "Cn1cnc([N+](=O)[O-])c1N1c2ccncc2Sc2ccncc21", "growth": "92.2%"}, {"smiles": "O=C(Nc1ccccc1F)Nc1ccccc1Cl", "growth": "104%"}, {"smiles": "CCCOC(=O)c1ccc([N+](=O)[O-])o1", "growth": "113%"}, {"smiles": "COc1cc(/C=C/C(=O)c2ccc(Oc3ncnc4ccccc34)cc2)cc(OC)c1OC", "growth": "83.6%"}, {"smiles": "COc1ccc(/C=C2\\CS(=O)(=O)C/C(=C\\c3ccc(OC)cc3)C2=O)cc1", "growth": "25.4%"}, {"smiles": "CC(NCCC(c1ccccc1)c1ccccc1)c1ccccc1", "note": "(configuration not stated)", "growth": "99.1%"}, {"smiles": "O=C(/C=C/c1ccco1)c1cccc(Nc2nc(Nc3ccccc3)nc(Nc3ccccc3)n2)c1", "growth": "90.5%"}, {"smiles": "Cc1cc(NCCN(C(C)C)C(C)C)nc(/N=C(\\N)Nc2ccc(Cl)c(C(F)(F)F)c2)n1", "growth": "-82% (active)"}, {"smiles": "O=S1(=O)N(CCNc2nccc(-c3c(-c4cccc(O)c4)nc4sccn34)n2)CCN1Cc1ccccc1", "growth": "52.9%"}, {"smiles": "Clc1ccc(CN2COc3c(ccc4cccnc34)C2)cc1Cl", "growth": "13.4%"}, {"smiles": "CCC(C)Nc1ccc(N)cc1", "note": "(configuration not stated)", "growth": "38.5%"}, {"smiles": "CC1(C)N=C(N)N=C(N)N1c1ccc(OCC(=O)Nc2ccccc2)c(Cl)c1", "growth": "57.3%"}, {"smiles": "COc1ccc2c(c1)C(=O)/C(=C/c1ccc(OCC(=O)c3ccc(Cl)cc3)cc1)O2", "growth": "98.8%"}, {"smiles": "Cc1cccc(NC(=O)CCc2ccc(N3C(N)=NC(N)=NC3(C)C)cc2)c1", "growth": "60.3%"}, {"smiles": "CCn1c(SC)nnc1-c1cc2c([nH]c3ccccc32)c(-c2cccc(O)c2)n1", "growth": "27.5%"}, {"smiles": "CC(=O)N1N=C2N(Cc3ccccc3)C(=O)c3c(sc4c3CCCC4)N2C1c1cn(-c2ccccc2)nc1-c1ccc(Cl)cc1", "note": "(configuration not stated)", "growth": "88%"}, {"smiles": "COc1ccc2c(c1)C(=O)/C(=C/c1cccc(OCC(=O)c3ccccc3)c1)O2", "growth": "121%"}, {"smiles": "NC(=S)NNC1CCCCC1", "growth": "93.3%"}, {"smiles": "NC(CSC(c1ccccc1)(c1ccccc1)c1ccc(F)cc1)C(=O)O", "note": "(configuration not stated)", "growth": "34.3%"}, {"smiles": "CC1=C[S+](c2ccccc2)c2cccc3cc4ccccc4c1c23", "note": "(configuration not stated)", "growth": "0.639% (active)"}, {"smiles": "Cn1c(I)c(C#C[Si](C)(C)C)c(=O)[nH]c1=O", "growth": "110%"}, {"smiles": "COc1ccc2c(-c3ccc(F)cc3)c(C#N)c(=NC(C)=O)oc2c1", "growth": "44.6%"}, {"smiles": "Nc1ccc(S(=O)(=O)Nc2ccnn2-c2ccccc2)cc1", "growth": "103%"}, {"smiles": "Cc1cn(C2CC(F)C(CO)O2)c(=O)[nH]c1=O", "note": "(configuration not stated)", "growth": "93.1%"}, {"smiles": "CCCN1C(=O)CSC1=Nc1ccc2cc3ccc(N=C4SCC(=O)N4CCC)cc3nc2c1", "growth": "74.5%"}, {"smiles": "CC(=O)c1cc2c(c(O)c1C)C(=O)C(=O)c1c(O)cccc1-2", "growth": "-94.3% (active)"}, {"smiles": "CC(C)(C)NC(C1=CC(C)(C)c2ccccc2C1=O)c1ccccc1", "note": "(configuration not stated)", "growth": "29.2%"}, {"smiles": "CC(=O)N1N=C(CCC(=O)c2nc3ccc([N+](=O)[O-])cc3[nH]2)OC1c1ccc(O)cc1", "note": "(configuration not stated)", "growth": "75.3%"}, {"smiles": "CCC1(C(N)=O)CC2C=CC1CC2", "note": "(configuration not stated)", "growth": "91.9%"}, {"smiles": "C=C1C(=O)O[C@H]2[C@H]1CC/C(C(=O)Nc1ccc(OC)c(C(N)=O)c1O)=C\\CC[C@@]1(C)O[C@@H]21", "growth": "80.7%"}, {"smiles": "Nc1nc2ccc(CNc3ccc(C(=O)NC(CC(=O)O)C(=O)O)cc3)cc2c(=O)[nH]1", "note": "(configuration not stated)", "growth": "76.8%"}, {"smiles": "CCOC(=O)NNc1nncc2ccccc12", "growth": "101%"}, {"smiles": "COc1ccc2c(c1)nnc1c3cccnc3[nH]c21", "growth": "19%"}, {"smiles": "CC1(C)N=C(N)N=C(N)N1c1ccc(F)c(C(F)(F)F)c1", "growth": "60.5%"}, {"smiles": "O=C1CN(CCN2CC(=O)NC(=O)C2)CC(=O)N1", "growth": "102%"}, {"smiles": "COc1ccc(/C(Cl)=N/N=C(\\Cl)c2cc(OC)c(OC)c(OC)c2)cc1OC(C)=O", "growth": "80%"}, {"smiles": "CC1(C)N=C(N)N=C(N)N1c1cccc(CCCCc2ccccc2)c1", "growth": "30.3%"}, {"smiles": "CC(=O)c1ccc2c(c1)C1C=CCC1[C@H](c1cc3c(cc1Br)OCO3)N2", "note": "(some centres not stated)", "growth": "34.2%"}, {"smiles": "Clc1ccc2c(c1)nnn1c3ncccc3c(Br)c21", "growth": "51.3%"}]}, {"tested_on": "IGROV1 ovarian", "experiment": "NCI-60 one-dose screen, 48 h (100 = growth as untreated, 0 = no growth, -100 = all killed)", "conditions": "10 µM unless noted", "values": [{"smiles": "CCCOC(=O)c1ccc([N+](=O)[O-])o1", "growth": "102%"}, {"smiles": "COc1cc(/C=C/C(=O)c2ccc(Oc3ncnc4ccccc34)cc2)cc(OC)c1OC", "growth": "66.5%"}, {"smiles": "CC(NCCC(c1ccccc1)c1ccccc1)c1ccccc1", "note": "(configuration not stated)", "growth": "55.6%"}, {"smiles": "O=S1(=O)N(CCNc2nccc(-c3c(-c4cccc(O)c4)nc4sccn34)n2)CCN1Cc1ccccc1", "growth": "51.9%"}, {"smiles": "CCn1c(SC)nnc1-c1cc2c([nH]c3ccccc32)c(-c2cccc(O)c2)n1", "growth": "35%"}, {"smiles": "NC(=S)NNC1CCCCC1", "growth": "96.4%"}, {"smiles": "COc1ccc2c(-c3ccc(F)cc3)c(C#N)c(=NC(C)=O)oc2c1", "growth": "54%"}, {"smiles": "Nc1ccc(S(=O)(=O)Nc2ccnn2-c2ccccc2)cc1", "growth": "107%"}, {"smiles": "CC(=O)c1cc2c(c(O)c1C)C(=O)C(=O)c1c(O)cccc1-2", "growth": "-37.3% (active)"}, {"smiles": "CC(=O)N1N=C(CCC(=O)c2nc3ccc([N+](=O)[O-])cc3[nH]2)OC1c1ccc(O)cc1", "note": "(configuration not stated)", "growth": "103%"}, {"smiles": "C=C1C(=O)O[C@H]2[C@H]1CC/C(C(=O)Nc1ccc(OC)c(C(N)=O)c1O)=C\\CC[C@@]1(C)O[C@@H]21", "growth": "55.5%"}, {"smiles": "CCOC(=O)NNc1nncc2ccccc12", "growth": "106%"}, {"smiles": "COc1ccc(/C(Cl)=N/N=C(\\Cl)c2cc(OC)c(OC)c(OC)c2)cc1OC(C)=O", "growth": "105%"}]}]}
